Active and inactive are the calls of the source.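 How the source made its calls: active means valid curve fit with half-effect dose at most 10 µM and total binding change across doses of 30 points or more; inactive means the rest.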
Test system: Rho wt
Assay: inhibitors of Bodipy-GTP binding across eight GTPases, SAR follow-up, selectivity assay for Cdc42 probe extension project, biochemical, round 1 SAR, Mg buffer, multiplex flow cytometry (AID 588477)
Settings: GST-GTPase beads; series mostly up to 100 µM

In the case of `O=C(C#Cc1ccccc1)c1cccc([N+](=O)[O-])c1`, the outcome is reported as “inactive”.
`NS(=O)(=O)c1ccc(N2N=C(c3ccccc3)CC2c2ccccc2)cc1` (stereo not drawn) was tested, and the outcome was “inactive”.
With `COc1ccc(C2CC(c3ccccc3)=NN2c2ccc(S(N)(=O)=O)cc2)cc1` (stereo not drawn) the outcome was “inactive”.
